Laboratory results taken from paper PMC4336329 (PLoS ONE, 2015).
Among all 310,000 compounds or so, about 14,000 (4.5%) showed an effect of 50% or more. The effect is printed as a negative number. The sample holds strong results, similar compounds and a random draw of the others, so the mix is not that of the screen.

target: human ether-à-go-go-related gene (hERG) potassium channel (human, UniProt Q12809); test: primary screen, population patch clamp on CHO cells stably expressing hERG; higher = less effect of the substance
Sequence (Q12809 whole entry, looked up): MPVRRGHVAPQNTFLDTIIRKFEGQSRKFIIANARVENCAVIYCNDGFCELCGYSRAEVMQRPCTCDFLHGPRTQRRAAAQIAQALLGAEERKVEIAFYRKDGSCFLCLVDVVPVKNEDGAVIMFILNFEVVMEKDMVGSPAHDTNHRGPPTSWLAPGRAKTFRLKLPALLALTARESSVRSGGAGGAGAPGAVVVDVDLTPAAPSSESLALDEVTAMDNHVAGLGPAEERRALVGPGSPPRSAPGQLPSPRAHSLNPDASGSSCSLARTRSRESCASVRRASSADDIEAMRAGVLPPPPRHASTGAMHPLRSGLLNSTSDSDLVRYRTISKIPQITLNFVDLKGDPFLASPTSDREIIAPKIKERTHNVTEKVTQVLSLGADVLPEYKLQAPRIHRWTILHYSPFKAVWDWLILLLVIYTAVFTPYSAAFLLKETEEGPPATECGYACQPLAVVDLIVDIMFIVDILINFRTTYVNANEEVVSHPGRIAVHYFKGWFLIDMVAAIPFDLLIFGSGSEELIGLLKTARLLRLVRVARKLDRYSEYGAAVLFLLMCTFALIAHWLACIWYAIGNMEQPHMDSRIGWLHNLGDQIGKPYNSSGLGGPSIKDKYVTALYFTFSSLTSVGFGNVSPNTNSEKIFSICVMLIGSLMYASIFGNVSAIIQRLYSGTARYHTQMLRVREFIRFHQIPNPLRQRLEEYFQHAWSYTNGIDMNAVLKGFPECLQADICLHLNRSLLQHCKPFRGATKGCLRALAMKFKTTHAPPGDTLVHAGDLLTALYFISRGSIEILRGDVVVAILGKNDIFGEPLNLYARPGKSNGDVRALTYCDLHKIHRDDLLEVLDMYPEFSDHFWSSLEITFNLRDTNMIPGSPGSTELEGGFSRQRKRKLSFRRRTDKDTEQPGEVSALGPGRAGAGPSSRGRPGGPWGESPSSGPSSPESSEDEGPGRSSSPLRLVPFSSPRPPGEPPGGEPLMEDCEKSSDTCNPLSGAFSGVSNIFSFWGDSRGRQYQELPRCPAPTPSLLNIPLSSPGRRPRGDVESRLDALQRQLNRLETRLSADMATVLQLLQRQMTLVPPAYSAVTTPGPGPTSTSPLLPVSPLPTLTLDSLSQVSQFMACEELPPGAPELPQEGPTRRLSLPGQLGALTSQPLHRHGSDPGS
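Also: peak tail current of the secondary pulse compared with the same well before compound.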

Structure (SMILES) | hERG current change (%, negative = inhibition) at 10uM [%]
O=C(CSc1nnc(COc2ccc(Br)cc2)o1)N1CCOCC1 | -17
COC(=O)c1ccccc1S(=O)(=O)N1CCC(C(=O)OC(C)C(=O)NC(N)=O)CC1 (stereo not drawn) | 29.7
O=C(CC(c1ccccc1)c1cc(Cl)ccc1O)NCCCN1CCOCC1 (stereo not drawn) | -50
Cc1cccc(Nc2nn3c(=O)c4ccccc4nc3s2)c1 | 23.6
CSc1ccc(/C=C(/NC(=O)c2ccccc2)C(=O)NCCCn2ccnc2)cc1 | -60.8
CN1CCN(CCCNC(=O)Nc2ccc([N+](=O)[O-])cc2)CC1 | -7.46
CC(=O)c1ccc(S(=O)(=O)Nc2ccc(C(=O)N(C)CC(=O)Nc3cccc(C)c3C)cc2)cc1 | 14.5
CCc1nnc(NC(=O)CCN2C(=O)c3ccccc3S2(=O)=O)s1 | 17.3
Cc1c(C(=O)N(Cc2ccccc2)C2CCS(=O)(=O)C2)oc2ccccc12 (stereo not drawn) | -38.5
COc1ccc(NS(=O)(=O)c2ccc(O)c(NC(=O)c3ccc(S(=O)(=O)N4CCCCCC4)cc3)c2)cc1 | 1.73
COc1ccc(Nc2nc(NCCN3CCOCC3)nc(Nc3ccc(OC)cc3)n2)cc1 | -78.2
CCCNC(=O)N1CCC(C(=O)c2cccc(F)c2)CC1 | -10.9
COC(=O)CCCC(NC(=S)N1CC2C[C@@H](C1)Cn1c2cccc1=O)C(=O)OC (stereo partly drawn) | 8.56
NC(=S)N1OC[C@@H]2COc3ccc4ccccc4c3[C@@H]21 | 4.27
CC(=O)c1ccc(N2CCN(C(=O)Nc3ccc(C(C)C)cc3)CC2)cc1 | -63.7
Cc1ccc2cc3cc(C(=O)NCCC(C)C)oc3nc2c1 | 8.43
COC(=O)c1cc(S(=O)(=O)N2CCN(c3ccccc3)CC2)c[nH]1 | 7.6
Cc1ccc(-n2nc3ccc(NC(=O)c4ccc5c(c4)OCO5)cc3n2)cc1 | 7.8
COC(=O)CCC(=O)NNC(=O)CCC(=O)Nc1cccc(Cl)c1C | 6.61
CN(c1ccccc1C(=O)N1CCCC1)S(C)(=O)=O | -9.73
Cc1ccc(C)c(N2CCN(C(=O)C3CCN(S(=O)(=O)c4cccc5nsnc45)CC3)CC2)c1 | -8.49
COc1ccc(C(=O)NC(C)c2ccc(-n3ccnc3)cc2)cc1[N+](=O)[O-] (stereo not drawn) | -77.9
Cc1cc[n+](CC(=O)c2ccc3c(c2)OCCO3)cc1.[Br-] | -22.2
CCC(C)n1c(=N)c(C#N)cc2c(=O)n3ccccc3nc21 (stereo not drawn) | -40.9
CCCn1c2ccc(F)cc2c2nnc(SCCN3CCOCC3)nc21 | -35.8
COc1cc(NC(=O)C(=O)NCCN(C)C)c(OC)cc1Cl | 8.41

Structure (SMILES) | hERG current change (%, negative = inhibition) at 10uM [%]
O=C(CNC(=O)c1ccc(OC(F)F)cc1)NCc1ccccn1 | -70.9
CN(C)S(=O)(=O)c1cccc(C(=O)N(Cc2ccc(F)cc2)Cc2ccco2)c1 | -52.3
Cc1ccc(-n2ncc3c(NCCCN4CCOCC4)ncnc32)c(C)c1 | -10.3
Cc1ccc(OCC(=O)Nc2cc(S(=O)(=O)N3CCCCC3)ccc2N2CCN(C)CC2)c(C)c1 | -57.7
COc1ccccc1C(=O)COC(=O)CCNS(=O)(=O)c1ccc(C)c(C)c1 | -21.9
CCCCCCN1C=CC=C/C1=C\C=C(C#N)C#N | -71.1
COc1ccc(-c2cc(C(F)(F)F)c(C#N)c(SCC(=O)Nc3nc(C)co3)n2)cc1 | 1.46
COc1cccc(CNC(=O)COc2cccc(-n3cnnn3)c2)c1 | -18.9
Clc1ccc(OCCCc2nc(-c3ccncc3)no2)c(Cl)c1 | -0.0206
CCC1CCCCN1CCCNC(=O)c1ccc2c(c1)c(C)c(C)n2C (stereo not drawn) | -35
O=C(COC(=O)c1ccc(S(=O)(=O)NCc2ccco2)cc1)NC1CCCCC1 | -1.72
CN1CCN(c2ccc(C(=O)NC3CCCCC3)cc2[N+](=O)[O-])CC1 | -9.83
O=C(NCc1ccccc1)C1=C[C@@H](c2csc3ccccc23)C[C@@H](OCCCCO)O1 | -69
C=CCc1cccc2cc(C(=O)N3CCN(C(=O)OCC)CC3)c(=O)oc12 | -26.9
COc1ccc(-c2cc(NCCc3ccncc3)n3ncnc3n2)cc1 | -55.8
O=C(Nc1ccc(CN2CCCCC2)cc1)c1cc(Br)ccc1Cl | -20.3
Cc1cc(C)n(-c2nc3c(c(=O)[nH]c(=O)n3C)n2C)n1 | 10.1
COC(=O)C(NC(=O)c1ccco1)(Nc1nc(C2CC2)cs1)C(F)(F)F (stereo not drawn) | 11.7
COc1ccccc1C(=O)N/C(=C\c1ccc(Br)cc1)C(=O)N1CCCC1 | -48.6
Cn1c2ccccc2c2nnc(NN)nc21 | 12.2
COc1ccc2[nH]c(C(=O)NCc3ccccc3)c(C)c2c1.Cl | 7.03
CCC(=O)c1ccc(OCC(=O)OCC(=O)N2c3ccccc3NC(=O)C2(C)C)cc1 | 2.82
O=C(Cn1nc(-c2ccccc2)ccc1=O)N1CCOCC1 | -6.25
CCc1nnc(NC(=O)CSc2nnc(CSc3nc(C)cc(C)n3)o2)s1 | 3.21
CC12CCC(C(=O)N(CC(O)CN3CCN(Cc4ccccc4)CC3)C1=O)C2(C)C.Cl (stereo not drawn) | -6.03
